Experimental findings from PubChem BioAssay (NCI) are described below.

SMILES strings stand for the structures. The panel holds about 83,000 compounds, 20% with a hit somewhere; the sample as a whole holds those more often.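 Percent growth is the endpoint: 0 to 100 indicates growth inhibition (40 means 60% inhibition), 0 means no net growth, and negative values indicate cell death.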 A number with no mark means an inactive call. Active and inactive are the calls of the source.

For the assay, the system named is OVCAR-3 ovarian. Kind of assay: NCI-60 one-dose screen, 48 h (100 = growth as untreated, 0 = no growth, -100 = all killed). Particulars: 10 µM unless noted. The method, then: Growth inhibition of the OVCAR-3 human tumor cell line is measured as a screen for anti-cancer activity. Cells are grown in 96 well plates and exposed to the test compound for 48 hours. Compounds are tested at a single concentration, which is 10^-5 M for most compounds. The reported endpoint is percent growth (GI% or GIPRCNT), where numbers from 0 - 100% represent growth inhibition, and numbers from -100% - 0 represent cell death. For example, a value of 40 represents 60% growth inhibition. A value of 0 means no net growth occurred over the course of the experiment. A value of -40 indicates 40% of cells at the beginning of the experiment died by the end of the experiment. A value of -100 means all cells are dead at the end of the experiment.
NCI-60 Human Tumor Cell Lines Screen was performed using the standard one-dose NCI protocol, which is described in more detail at https://dtp.cancer.gov/discovery_development/nci-60/default.htm.
Compounds with GIPRCNT values below 10 were considered active. Activity score was based on GIPRCNT using the following formula: […]
Score is 0 for GIPRCNT values of 100 or above, 50 for GIPRCNT values of 0, and 100 for GIPRCNT values of -100.
As to `O=C1c2ccccc2C(=O)N1[N+](=O)[O-]`, the growth is 106%.
`CC[C@H](C)[C@H](NC(=O)Nc1ccccc1)C(=O)N(C)[C@H](C[C@@H](OC(C)=O)c1nc(C(=O)N[C@@H](Cc2ccccc2)C[C@H](C)C(=O)OC)cs1)C(C)C`: the growth is -40.4% (active).
For `O=C1NC(=O)C(CN2C(=O)C3(c4ccccc42)[C@H](Cl)C(=O)N3c2ccccc2)C(=O)N1` (stereo not given in full), the growth was 54.7%.
Consider `CCCCOC(=O)c1ccccc1C(=O)O.CCCCOC(=O)c1ccccc1C(=O)O.[Cu+2]`, for which the growth was 110%.
The value for `N#CC1=C(N)Oc2cc3c(cc2C1c1cccs1)OCO3` (stereo not given) was -15% (active); that for `c1ccc(-c2ccc3ccccc3[o+]2)cc1` was 100%; that for `CCOc1cc(/C=N\Nc2nnc(C)n2N)c(C)cc1N(CCCl)CCCl` was 4.15% (active).
Take `CCC1CN1P(=O)(OCCOC)N1CC1CC` (stereo not given): the growth is 119%.
Consider `CCCC(C)(C)c1ccc2c(c1)OC(C)(C)[C@@H]1CC=C(C)C[C@@H]21`, for which the growth is 102%.
Consider `CCOc1c(Cl)cc(CNC(C)C(O)c2ccccc2)cc1OC` (stereo not given), for which the growth is 67.4%.
Take `CCCCn1cc(C(=O)/C(C#N)=C/c2cc3ccccc3nc2Cl)c2cc(OC)ccc21`: the growth is 78.6%.
The value for `CCC(C)(C)O` was 111%.
The value for `N#C[Se]CCCNS(=O)(=O)C1CC2C=CC1C2` (stereo not given) was -63.6% (active); that for `CCN(CC)CCOc1c(C(C)C)cccc1C(C)C` was 107%.
The value for `C=CCC1(CC)C(=O)NC(=S)NC1=O` was 105%; that for `O=C(C(=O)N1CCCC1)c1cn(CCCCCn2cc(C(=O)C(=O)N3CCCC3)c3ccccc32)c2ccccc12` was 88.4%.
For `C[C@]12CC[C@H]3[C@@H](C[C@@H]4N=C(c5ccc(O)cc5)S[C@@]45C[C@H](O)CC[C@]35C)[C@@H]1CC[C@@H]2O`, the growth is 38.6%.
As for `Cc1ccc(N)cc1[As]=[As]c1cc(N)ccc1C` (stereo not given), the growth is -92.6% (active).
The value for `CC1CC=CCC12C(=O)NC(=S)NC2=O` (stereo not given) was 118%.
The value for `CC(=O)O[C@H]1CCC2(C)C(=CCC3C2CCC2(C)/C(=N/OC(=O)c4ccc(N(CCCl)CCCl)cc4)CCC32)C1` (stereo not given in full) was 53.5%; that for `CCC(C)[C@H]1O[C@]2(C=C[C@@H]1C)C[C@@H]1C[C@@H](C/C=C(\C)[C@@H](OC3C[C@H](OC)C(O[C@H]4C[C@H](OC)[C@@H](O)[C@H](C)O4)[C@H](C)O3)[C@@H](C)/C=C/C=C3\CO[C@@H]4[C@H](O)C(C)=C[C@@H](C(=O)O1)[C@]34O)O2` (stereo not given in full) was -72.3% (active); that for `C=CCc1ccc(OC(=O)Cc2ccccc2)c(OC)c1` was 110%.
Regarding `N#CC1c2ccccc2C=CN1C(=O)c1ccc(N(CCCl)CCCl)cc1` (stereo not given), the growth was 88.6%.
As for `Nc1cccc(CC(=O)Nc2ccc(S(=O)(=O)F)cc2)c1`, the growth was 102%.
For `O=C(N/N=C/c1ccc(N(CCCl)CCCl)cc1)c1cc(=O)[nH]c(=O)[nH]1`, the growth was 115%.
In the case of `Cc1cc([N+](=O)[O-])c(Cl)cc1NS(=O)(=O)c1ccccc1`, the growth is 71.7%.
For the compound `CC(=O)C1CCC2C3CC=C4CC(OC(=O)Cc5ccc(N(CCCl)CCCl)cc5)CCC4(C)C3CCC12C` (stereo not given), the growth is 99.6%.
In the case of `CC(=O)[O][Hg][c]1ccccc1`, the growth is -93.3% (active).
On to `Clc1ccc(SSC(Cl)(Cl)Cl)cc1`, for which the growth is 108%.
Turning to `OB([O][Hg][c]1ccccc1)[O][Hg][c]1ccccc1`, the growth was -89.6% (active).
Turning to `C[CH2][Pb]([CH2]C)([CH2]C)[O]C(=O)COc1ccccc1`, the growth is -2.95% (active).
Turning to `CC(=O)[O][Hg][CH2]C1(C)COC(C)([CH2][Hg][O]C(C)=O)CO1` (stereo not given), the growth is -100% (active).
Consider `C[C@]12CC[C@@H]3C4=C(CC[C@H]3[C@@H]1CC[C@@H]2O)CC(=O)CC4`, for which the growth was 113%.
As for `COC(=O)C[Se]C(=O)c1ccccc1OC(C)=O`, the growth is 84.5%.
The value for `CCN1CC2(CN(CC)C1=S)C(=O)NC(=O)NC2=O` was 107%.
Consider `C[CH2][Pb]([CH2]C)([CH2]C)[O]C(=O)COC`, for which the growth was -3.39% (active).
Turning to `CNC(C)Cc1ccccc1` (stereo not given) (tested in a mixture with another compound), the growth was 104%.
The value for `O=C(Nc1ccc(S(=O)(=O)F)cc1)Oc1ccccc1` was 105%; that for `O=CN1N=C(c2ccccc2)CC1c1sc(N(CCCl)CCCl)nc1Cl` (stereo not given) was 96.1%; that for `N#C[Se]CCN1C(=O)C2C(C1=O)[C@H]1C=C[C@@H]2S1` (stereo not given in full) was -64.6% (active).
